Consider 92 compounds from PubChem BioAssay AID602438 (Sanford-Burnham Center for Chemical Genomics, 2012).

Values joined by “and” are separate entries in the source; they are usually repeats but may differ in a detail not shown here. Identical values can stand only once. The campaign covered roughly 360,000 compounds. About 3,100 (0.86%) were called active.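 Rule for the calls: active = inhibition or corrected inhibition above about 18%, plus a signal ratio from 0.5 to 1.5 (limit read from the data, passing the limit was not always enough); inactive = the rest.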 The list comes from a sample in which actives are over-represented; it also holds similar structures and randomly drawn compounds.

As a reminder, the inhibition is the drop in the measured response relative to a control, in per cent.

The target in this assay is Neuropilin-1 (Homo sapiens) (UniProt O14786). The assay can be described thus: modulators of CendR peptide binding to NRP-1, primary screen, biochemical, fluorescence polarization, uHTS (AID 602438). Particulars: FAM-RPARPAR peptide binding to NRP-1, fluorescence polarization; at 25 µM; hits give high values.
Sequence of Neuropilin-1 (Homo sapiens) (O14786 whole entry, looked up): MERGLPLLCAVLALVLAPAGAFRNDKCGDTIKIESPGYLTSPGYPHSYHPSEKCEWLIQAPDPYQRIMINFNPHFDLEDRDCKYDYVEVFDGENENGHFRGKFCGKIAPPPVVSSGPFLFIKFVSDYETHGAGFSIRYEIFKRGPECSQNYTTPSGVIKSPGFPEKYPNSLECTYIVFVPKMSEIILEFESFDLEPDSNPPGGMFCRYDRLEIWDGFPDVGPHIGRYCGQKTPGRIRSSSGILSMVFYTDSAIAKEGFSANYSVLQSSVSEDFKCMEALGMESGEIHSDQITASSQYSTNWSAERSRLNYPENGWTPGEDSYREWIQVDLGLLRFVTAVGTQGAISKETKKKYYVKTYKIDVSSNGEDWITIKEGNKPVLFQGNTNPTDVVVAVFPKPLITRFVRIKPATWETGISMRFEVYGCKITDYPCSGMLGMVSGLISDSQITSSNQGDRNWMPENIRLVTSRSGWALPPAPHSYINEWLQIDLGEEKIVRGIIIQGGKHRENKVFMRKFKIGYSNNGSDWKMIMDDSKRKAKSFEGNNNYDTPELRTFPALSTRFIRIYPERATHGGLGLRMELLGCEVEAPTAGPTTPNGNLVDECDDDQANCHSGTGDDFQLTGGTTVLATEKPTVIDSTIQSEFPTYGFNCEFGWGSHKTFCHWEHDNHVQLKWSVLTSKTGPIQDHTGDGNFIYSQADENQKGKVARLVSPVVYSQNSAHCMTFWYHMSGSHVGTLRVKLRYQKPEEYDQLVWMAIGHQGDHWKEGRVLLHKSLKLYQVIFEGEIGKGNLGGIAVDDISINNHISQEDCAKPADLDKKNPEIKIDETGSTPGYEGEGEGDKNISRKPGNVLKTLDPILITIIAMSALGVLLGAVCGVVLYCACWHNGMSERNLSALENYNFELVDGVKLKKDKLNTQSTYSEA
For `O=S(=O)(c1ccccc1)c1nc(-c2ccccc2)oc1NCCCN1CCOCC1`, the inhibition is 28.7% (active).

Take `COC(=O)Nc1ncc(CN2CCCCC2)s1`: the inhibition was 6.1% (inactive). The same measure for `COc1ccc(C2CC(c3cccs3)=NN2C(=O)COC(=O)c2cc3ccccc3cc2O)cc1OC` (configuration not stated): 6.7% (inactive); for `CC1CC(C)CN(c2ccc(S(=O)(=O)N3CCOCC3)cc2)C1` (configuration not stated): 22.3% (active); for `COc1ccc(C)cc1Nc1n[n+](-c2ccccc2)c(-c2cccc(Cl)c2Cl)s1`: 9.5% (inactive). The figure for `CCC(=O)NNc1cc(=O)c2c(=O)n(C)c(=O)n(C)c2[nH]1` is 1.9% (inactive); for `COc1ccc(-c2oc3ncnc(NCCCO)c3c2-c2ccc(OC)cc2)cc1` it is 4.1% (inactive).

Turning to `Cc1ccc(C=O)c([B-](F)(F)F)c1`, the inhibition was -8.7% (inactive). The figure for `Cc1ccc([C@@H]2CC=C(C(=O)O)[C@H](c3cccc(Cl)c3)N2S(=O)(=O)c2ccc(C)cc2)cc1` is -10.9% (inactive).

Take `c1ccc(CCC2=NCCn3cccc32)cc1`: the inhibition is -28.1% (inactive) and -1.3% (inactive). As to `Cc1cc(Cl)c2oc(C(=O)N(C)C(C)c3ccccn3)c(C)c2c1` (configuration not stated), the inhibition is 9.3% (inactive). The figure for `CCN(CC)C(=O)COc1coc(CN2CCN(Cc3ccccc3)CC2)cc1=O` is 0.6% (inactive). The same measure for `CC(=O)NNc1cc(=O)c2c(=O)n(C)c(=O)n(C)c2[nH]1`: 21.9% (active); for `CCc1nc(SCC(=O)Nc2ccccc2OC)n[nH]1`: 4.2% (inactive); for `Cc1ccc(S(=O)(=O)NC(C)C(=O)NCc2ccc(Cl)cc2)cc1` (configuration not stated): -8.1% (inactive). In the case of `O=C(OCc1ccc([N+](=O)[O-])cc1)c1ccccn1`, the inhibition is 28.2% (active). For `COc1ccccc1OCCC(=O)OCC(=O)NC(=O)NC(C)(C)C`, the inhibition was -7.2% (inactive). Turning to `CC1(c2cccc(Br)c2)NC(=O)N(CC(=O)NCCC2=CCCCC2)C1=O` (configuration not stated), the inhibition was 6.7% (inactive). The figure for `COc1ccc2c(c1)C(NS(=O)(=O)OCC(Cl)(Cl)Cl)CCC2` (configuration not stated) is 20.7% (active); for `Cc1c(C(C)CCCO)oc(=O)c2c1Oc1c(C)c(C(C)C[C@@H](C)O)oc(=O)c1C2` (some centres not stated) it is 13.8% (inactive).

Regarding `O=C(O)C(c1cccs1)C1(O)CCCCC1` (configuration not stated), the inhibition was 27.7% (active). The figure for `NC(=O)CSc1nnc(-c2cccc(S(=O)(=O)N3CCOCC3)c2)o1` is -9.5% (inactive). The same measure for `CC1(C)CC(=O)CC2(C1)NCC(c1ccccc1Cl)c1c2[nH]c2ccccc12` (configuration not stated): -3.3% (inactive); for `Cc1ccccc1Cn1c(C)c(C(=O)NCc2cccc(C(F)(F)F)c2)sc1=O`: -0.6% (inactive); for `O=[N+]([O-])c1ccc(N2CCN(c3ccc(O)cc3)CC2)c(Cl)c1`: -3.9% (inactive). The same measure for `COC(=O)c1ccc(C(=O)Nc2cc(Cl)ccc2Cl)cc1NC(=O)c1ccccc1C`: -6% (inactive); for `COc1ccccc1C(=O)COC(=O)COc1ccc(C#N)cc1`: 28.5% (active); for `O=C(C/C(=N\NC(=O)c1ccccc1Br)C(F)(F)F)c1cccs1`: 0% (inactive).

For the compound `COc1cccc(CNC(=O)CN(C)S(=O)(=O)c2ccc3c(c2)c(=O)n(C)c(=O)n3C)c1`, the inhibition is -1.6% (inactive). On to `O=C(O)c1ccc(F)c(S(=O)(=O)Nc2ccccc2)c1`, for which the inhibition was -11.7% (inactive). Consider `O=C(Oc1ccc([N+](=O)[O-])cc1)c1ccc2ccccc2n1`, for which the inhibition is 6.3% (inactive). On to `CCOC(=O)Nc1sc(C(=O)N(C)C)c(C)c1C(=O)OCC`, for which the inhibition was 26.1% (active).

Consider `CC(C)C(C(=O)NCc1ccco1)N(CC1CCCO1)C(=O)CNS(=O)(=O)c1ccc(F)cc1` (configuration not stated), for which the inhibition was 15.8% (inactive). The figure for `O=C(CSc1ccc(-c2ccc(-n3cccn3)cc2)nn1)Nc1ccc([N+](=O)[O-])cc1` is 15.2% (inactive).

For `COC(=O)C(Cc1c[nH]c2ccccc12)NC(=O)CCNC(=O)c1ccco1` (configuration not stated), the inhibition was 22.2% (active).

On to `O=C1OC(Cc2ccccc2)C(c2ccccc2)C1=O` (configuration not stated), for which the inhibition was 24.2% (active). The figure for `Cc1nn(CCCC(=O)NCc2ccccc2Cl)c(=O)c2nccn12` is 3.3% (inactive). The figure for `Cc1cc(NC(=O)CSc2nc(=O)cc(N)n2-c2ccc(F)cc2)no1` is 8.7% (inactive); for `Cc1ccc(C(=O)COC(=O)c2cccc(N3C(=O)c4c(C)nc5ccccc5c4C3=O)c2)cc1C` it is -9.4% (inactive); for `Cc1ccc(Nc2nnc(SC(C)C(=O)NC3CC3)s2)cc1` (configuration not stated) it is -8.1% (inactive). In the case of `CCOC(=O)C1(C)CCCN(C(=O)c2cccc(Cl)c2)C1` (configuration not stated), the inhibition was 20% (active). With `O=C(CCNC(=O)c1ccccc1Cl)NN=Cc1ccco1`, the inhibition is 10.2% (inactive). In the case of `Cc1ccc(S(=O)(=O)N(C)c2ccc(OCC(=O)OCc3ccc(C#N)cc3)cc2)cc1`, the inhibition is -6.5% (inactive). Consider `CCN(CC(=O)Nc1cc(Cl)ccc1C)C(=O)Cn1c(=O)cnc2ccccc21`, for which the inhibition is 9% (inactive).

Turning to `C[C@H](CO)N1C[C@H](C)[C@@H](CN(C)C(=O)c2cnccn2)Oc2ncc(Br)cc2C1=O`, the inhibition is 2.9% (inactive). Turning to `CC(Oc1cc2oc(=O)c3c(c2cc1Cl)CCCC3)C(=O)NCc1ccncc1` (configuration not stated), the inhibition was -1.5% (inactive). `O=C(OCC(=O)N1CCN(c2ccccc2)CC1)c1ccc([N+](=O)[O-])s1`: the inhibition was -3.7% (inactive).

Turning to `CN(C(=O)C1CCN(c2ncnc3c2nc2n3CCCCC2)CC1)C1CCCCC1`, the inhibition was 18.4% (active).

Regarding `CCOCCn1[nH]c2ccccc2c1=O`, the inhibition is 8.9% (inactive). The figure for `CCCCN(C)CCNC(=O)C1CCCN(S(=O)(=O)c2cccc3nsnc23)C1` (configuration not stated) is -1.2% (inactive); for `CCCc1nnc(NC(=O)CCC(=O)NC2CC2)s1` it is -3.9% (inactive); for `O=C(c1cccc(F)c1)N1CCN(c2ccc([N+](=O)[O-])c3cccnc23)CC1` it is -12.9% (inactive). Consider `CCCOc1ccc(CNC(=O)C2CCN(c3nn4c(=O)cc(C)nc4s3)CC2)cc1`, for which the inhibition was -7.5% (inactive).

Take `Cc1cccc(C)c1NC(=O)COC(=O)c1ccccc1O`: the inhibition was 6.8% (inactive). The same measure for `Cc1nc(N2CCCC2C(=O)O)c2oc3ccccc3c2n1` (configuration not stated): 29.6% (active). The same measure for `N#CCCN(CCC#N)c1nnc(-c2ccccc2)s1`: 0.8% (inactive); for `O=C1CCC/C=C\C[C@@H](CC(=O)N(CCO)Cc2ccccc2)C(=O)NCCO1`: 4.9% (inactive); for `O=C(Cn1ncc2c3ccccc3n(Cc3ccccc3)c2c1=O)NCCCN1CCOCC1`: 8.8% (inactive). The figure for `COc1cc2c(C(=O)O)c(C)n(C)c2c2ccccc12` is -42.6% (inactive); for `CC1CCN(S(=O)(=O)c2ccc(S(=O)(=O)NCc3ccco3)cc2)CC1` it is 8.7% (inactive). For the compound `O=C(O)c1ccccc1OCc1ccccc1Cl`, the inhibition was 5.3% (inactive).

In the case of `CCCC(=O)NC(Nc1ccccc1OC)C(Cl)(Cl)Cl` (configuration not stated), the inhibition was -6.4% (inactive). For the compound `Cc1coc2c1c(C)cc1oc(=O)c(CC(=O)NCC(=O)N[C@H](C(=O)O)C(C)C)c(C)c12`, the inhibition is -3.3% (inactive).

As to `COCn1c(C(O)c2ccccc2)cc2ccccc21` (configuration not stated), the inhibition was 8.1% (inactive). Take `COc1ccc(OC)c(S(=O)(=O)Nc2c(C)nn(C)c2C)c1`: the inhibition is 16.5% (active). The same measure for `CC1(C(=O)NCc2ccc3c(c2)OCO3)CCN1C(=O)Cc1cccs1` (configuration not stated): 3% (inactive); for `CCc1nnc(NC(=O)c2ccc(S(=O)(=O)NC3CCCCC3)cc2)s1`: -10.5% (inactive). The same measure for `COC(=O)c1c(C)[nH]c(C(=O)/C=C/c2ccc(Cl)cc2)c1C`: 41% (active); for `CNS(=O)(=O)c1cccc(C(=O)NC2CCCc3ccccc32)c1` (configuration not stated): -7.1% (inactive). `Cc1ccc(O)c(NC(=O)c2cc(-c3ccco3)on2)c1`: the inhibition is -12.1% (inactive).

As for `COc1ncnc2c1ncn2CCCNCCN1CCOCC1`, the inhibition was 1% (inactive).

As to `Oc1ccc(-c2nncn2-c2ccccc2)cc1`, the inhibition was 2.8% (inactive). Consider `CCOc1ccc(CCNC(=O)CSc2cc(=O)n(C)c3ccc(Cl)cc23)cc1OCC`, for which the inhibition was 4.1% (inactive). Regarding `O=C(O)C1CCCN1c1nc(Cl)ccc1[N+](=O)[O-]` (configuration not stated), the inhibition was -0.9% (inactive). As to `C[C@@H]1CC[C@]2(O[C@@H](CCO)C[C@H](O)[C@H]2O)O1`, the inhibition was -18.9% (inactive). `CCN(CC)C(=O)c1nc[nH]c1C(=O)N(C)Cc1ccccc1`: the inhibition is 29.2% (active). With `COc1ccc(C2CC(c3cccs3)=NN2C(=O)CSc2nnc(N)s2)cc1OC` (configuration not stated), the inhibition is 0.7% (inactive).

Consider `CCCCCn1nnnc1-c1nc2cc3ccccc3cc2[nH]c1=O`, for which the inhibition is 0% (inactive).

Regarding `CC1CC(C)(C)n2c(O)c(N=NC(N)=S)c3cccc1c32` (configuration not stated), the inhibition was 6.2% (inactive). The figure for `COc1ccc(C(=O)COC(=O)COc2ccc(C)c(C)c2)cc1` is 33.9% (active). The figure for `C[n+]1ccc(C(=O)NCc2ccccc2)cc1` is 8.4% (inactive); for `Cc1cccc(NC(=O)CN2CCCN(S(=O)(=O)c3ccc(Br)s3)CC2)c1` it is 1.1% (inactive); for `CC1=C(C(N)=O)C(c2ccc(F)cc2)n2nc(CCCO)nc2N1` (configuration not stated) it is 6.8% (inactive). Regarding `COCCn1c(SCc2nc3cc(OC)c(OC)cc3c(=O)[nH]2)nnc1-c1ccncc1`, the inhibition was 14.6% (inactive). Consider `CC1CCCN(C(=O)c2ccc3c(c2)C(=O)N(CCC2=CCCCC2)C3=O)C1` (configuration not stated), for which the inhibition is 9.2% (inactive). The same measure for `O=C(c1ccc(N2CCOCC2)c([N+](=O)[O-])c1)N1CCN(S(=O)(=O)c2cccs2)CC1`: -14% (inactive). Take `CCN(CC)CCN1C(=O)C2C(C(=O)Nc3ccc(Br)cc3)C3C=CC2(O3)C1C(=O)NC1CCCCC1` (configuration not stated): the inhibition is 10% (inactive).

Turning to `COC(=O)C1CCN(CC(N)=O)CC1`, the inhibition is -10.1% (inactive).

As to `N#Cc1cccc(CN2CCC(=O)N(CCO)CC2)c1`, the inhibition is 21.1% (active). The same measure for `Cn1c(CCC(=O)Nc2ccccc2F)nnc1SCC(=O)Nc1ccccc1Cl`: -3.9% (inactive); for `CCOC(=O)c1ccn(S(=O)(=O)c2ccc(C)cc2)c1-c1ccccc1`: -9.6% (inactive). For `CCCCCCCCCCOC(=O)C[N+](C)(C)CC1CCCCC1O` (configuration not stated), the inhibition was 18.2% (inactive).
